# Laboratory results reported in the supplement of paper PMC11624193, “Coupling cellular drug-target engagement to downstream pharmacology with CeTEAM” (Nature Communications, 2024).
# “And” between values parts separate entries of the source, which are not always exact repeats. Identical values can stand only once. Values without a mark were called inactive.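 The calls were made as follows: active = log2 fold change beyond 2 SD from the library mean after excluding viability outliers; inactive = within 2 SD.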
# Molecular target: PARP1 L713F-nLuc biosensor (HCT116) (UniProt P09874)
# Assay: PARP1 L713F-nLuc/akaLuc ratio relative to DMSO control (biosensor stabilization) (fold change); higher = more PARP1 biosensor stabilization (target engagement / stabilizer), active = hit call of the paper
# Settings: 24 h
# [1] = stock concentration (mM; final µM = stock mM x 1): 2
# [2] = stock concentration (mM; final µM = stock mM x 1): 10
# Chain of PARP1 L713F-nLuc biosensor (HCT116) (P09874 whole entry L713F, looked up): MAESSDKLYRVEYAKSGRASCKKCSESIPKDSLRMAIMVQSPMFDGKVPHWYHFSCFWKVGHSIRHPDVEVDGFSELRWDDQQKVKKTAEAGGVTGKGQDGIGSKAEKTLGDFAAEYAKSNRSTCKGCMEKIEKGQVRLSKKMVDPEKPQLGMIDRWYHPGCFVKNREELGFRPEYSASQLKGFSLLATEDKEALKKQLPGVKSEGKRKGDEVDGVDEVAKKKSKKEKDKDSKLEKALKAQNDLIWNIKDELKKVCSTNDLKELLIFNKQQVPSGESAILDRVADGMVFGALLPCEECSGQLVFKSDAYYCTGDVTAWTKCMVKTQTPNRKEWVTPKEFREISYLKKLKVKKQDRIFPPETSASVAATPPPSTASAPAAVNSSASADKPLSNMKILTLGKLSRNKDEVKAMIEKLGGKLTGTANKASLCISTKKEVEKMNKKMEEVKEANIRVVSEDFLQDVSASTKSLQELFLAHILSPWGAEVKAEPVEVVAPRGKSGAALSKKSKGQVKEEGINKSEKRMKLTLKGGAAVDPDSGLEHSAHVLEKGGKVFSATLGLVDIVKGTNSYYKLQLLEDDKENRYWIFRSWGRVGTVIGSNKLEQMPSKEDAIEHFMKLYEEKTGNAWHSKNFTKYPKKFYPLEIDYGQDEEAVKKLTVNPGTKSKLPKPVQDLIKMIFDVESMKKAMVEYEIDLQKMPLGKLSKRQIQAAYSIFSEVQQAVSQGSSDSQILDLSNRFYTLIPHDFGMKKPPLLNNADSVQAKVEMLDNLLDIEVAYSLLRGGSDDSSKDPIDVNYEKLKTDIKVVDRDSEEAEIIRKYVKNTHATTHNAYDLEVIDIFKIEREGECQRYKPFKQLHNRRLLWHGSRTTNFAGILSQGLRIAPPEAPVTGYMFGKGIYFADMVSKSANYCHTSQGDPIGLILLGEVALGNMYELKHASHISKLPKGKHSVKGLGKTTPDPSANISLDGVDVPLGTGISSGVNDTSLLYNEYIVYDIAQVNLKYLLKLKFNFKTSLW
smiles,measurement,setting,value
CCN(c1cc(-c2ccc(CN3CCOCC3)cc2)cc(C(=O)NCc2c(C)cc(C)[nH]c2=O)c1C)C1CCOCC1 [Tazemetostat (EPZ-6438)],PARP1 L713F-nLuc/akaLuc ratio,[1],1.21
O=C(O)C1=CC(=C(c2ccc(O)c(C(=O)O)c2)c2ccc(O)c(C(=O)O)c2)C=CC1=O [Aurintricarboxylic acid],PARP1 L713F-nLuc/akaLuc ratio,[2],0.68
CC(C)(C#N)c1cc(Cn2cncn2)cc(C(C)(C)C#N)c1 [Anastrozole],PARP1 L713F-nLuc/akaLuc ratio,[2],0.888
COc1cc(CCc2cc(NC(=O)c3ccc(N4CC(C)NC(C)C4)cc3)n[nH]2)cc(OC)c1 (stereo not given),PARP1 L713F-nLuc/akaLuc ratio,[2],0.745
O=C(NC[C@H](O)CN1CCc2ccccc2C1)c1ccnc(NC2CCC2)c1,PARP1 L713F-nLuc/akaLuc ratio,[2],0.738
COc1ccc2[nH]cc(/C=C3\C(=O)Nc4ccc(NC(=O)CCN5CCCCC5)cc43)c2c1,PARP1 L713F-nLuc/akaLuc ratio,[2],0.931
Nc1cc(F)ccc1NC(=O)/C=C/c1cnn(C/C=C/c2ccccc2)c1,PARP1 L713F-nLuc/akaLuc ratio,[2],0.76 and 0.99
O=C(O)c1ccccc1Nc1cccc(C(F)(F)F)c1 [Flufenamic acid],PARP1 L713F-nLuc/akaLuc ratio,[2],1.23
CCn1cc(C(=O)O)c(=O)c2cc(F)c(N3CCNCC3)nc21 [Enoxacin (hydrate)],PARP1 L713F-nLuc/akaLuc ratio,stock concentration (mM; final µM = stock mM x 1): 9,0.596
Cc1cc(C)c(CNC(=O)c2cc(-c3ccc(CN4CCOCC4)cc3)cc3c2cnn3C2CCCC2)c(=O)[nH]1,PARP1 L713F-nLuc/akaLuc ratio,[1],1.45
